Results: PubChem BioAssay (NCI)
Compounds without any hit were thinned out: in the full panel of roughly 79,000, 15% have a hit. Cut-off read from the data, not from the text of the source: active = growth inhibition above about 70%; inactive = the rest.

Columns and labels:
[1] = NCI Yeast Anticancer Drug Screen. Data for the rad50 strain (AID 155);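 note: 0% = growth of vehicle-only cultures of the same strain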; settings: S. cerevisiae rad50 strain growth inhibition; at 50.0 µM; active compounds read high
In short: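 Readout: growth inhibition relative to vehicle-treated cultures. Compound exposure was carried out in a genetically defined yeast strain deficient in DNA damage repair.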

[2] = NCI Yeast Anticancer Drug Screen. Data for the mec2-1 strain (AID 157); settings: S. cerevisiae mec2-1 strain, at 50.0 µM, active compounds read high
In short: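 Readout is yeast growth inhibition, normalised to vehicle-treated controls, in the mec2-1 strain exposed to compound.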

[3] = NCI Yeast Anticancer Drug Screen. Data for the mlh1 rad18 strain (AID 175); settings: S. cerevisiae mlh1 rad18 strain growth inhibition; at 50.0 µM; active compounds read high
In short: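 Test agents were incubated with a yeast strain of defined genotype (DNA damage repair defect). Inhibition of growth was derived by comparison with vehicle-exposed cultures.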

Measured: growth inhibition

O=C(CN1C(=O)c2ccccc2C1=O)c1ccc(Br)cc1
inactive: [1] 14.2% | [2] 16.1% | [3] 12.9%

Cc1ccc(S(=O)(=O)Nc2ccccc2C2Nc3ccccc3C(=O)O2)cc1 (stereo not drawn)
inactive: [1] -23.5% | [2] -7.4% | [3] -13.1%

O=C(O)/C=C/C(=O)Nc1cc(Cl)ccc1Cl
inactive: [1] 9.6% | [2] 12.1% | [3] 24.6%

CN(C)c1ccc(P(c2ccc(N(C)C)cc2)c2ccc(N(C)C)cc2)cc1
inactive: [1] -17.2% | [2] -15.3% | [3] -25.2%

CCCCCCCCOC(=O)C(=O)C(C#N)c1ccccc1 (stereo not drawn)
inactive: [1] 6.95% | [2] 6.3% | [3] 10.2%

COc1cc(-c2cc(=O)c3c(O)cc(O)cc3o2)cc(OC)c1OC
inactive: [1] -8.15% | [2] -10.7% | [3] 40%

Cn1/c(=N/Sc2nnnn2-c2ccccc2)sc2ccccc21
inactive: [1] 13.6% | [2] -13.9% | [3] 29.9%

O=CNC(Cc1ccc(O)cc1)C(=O)O (stereo not drawn)
inactive: [1] 4.1% | [2] -30.4% | [3] -8.4%

CN(C)c1ccc(C2=C([O-])C(=C3C=CC(=[N+](C)C)C=C3)C2=O)cc1
inactive: [1] -10.4% | [2] -15.2% | [3] -5.55%

COc1ccc(N=c2ssc(SC)c2-c2ccccc2)cc1
inactive: [1] 15.4% | [2] -11.4% | [3] -0.8%

CCOc1ccc(NC(=S)NC2CCCCCCCCCCC2)cc1
inactive: [1] 15.7% | [2] 10.1% | [3] 32.9%
